High-throughput results (PubChem BioAssay)
Pf Dd2 inh: blocks in vitro growth of P. falciparum Dd2; 120,000 compounds, 4.3% hits; P. falciparum Dd2 growth, SYBR Green, 72 h; Potency, µM (titrated, usually from 28.9 µM), hits mostly inhibitors; AID 1347417; active = well fitted inhibition curve with a large enough effect; also: nearly all actives have a fitted effect of over 65% in size
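Infected erythrocytes (Dd2, 0.3% parasitemia, 2.5% hematocrit final) are added to compound in RPMI-1640/Albumax II medium, grown 72 h at 37C in low oxygen, then lysed with saponin/Triton-X containing SYBR Green and read by fluorescence.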
Of the large screens only hits and unclear results are named; the others gave an inactive call. Many of the other results were omitted from the sample, so hits are more common in it than they were.

O=C(CCc1c[nH]c2ccccc12)N1CCC(Oc2ncccc2C(=O)N2CCOCC2)C1 (stereo not given)	none
CNC(=O)[C@@H]1CN(Cc2ccc3cc[nH]c3c2)C[C@H]1c1nc(C)no1	none
CCC(NCc1cn(CCC(N)=O)c2ccccc12)c1cccs1 (stereo not given)	none
Cc1ccc(C2(O)CCN(C(=O)C(N)CC3CCCC3)CC2)nc1 (stereo not given)	none
COCC(=O)NC[C@H]1OC[C@@H](NCc2ccc(C)cc2)[C@@H]1O	none
CCN(CC)S(=O)(=O)N(C)CC1CCCN(CCc2ccccc2OC)C1 (stereo not given)	Pf Dd2 inh 2.8µM
O=C(Nc1ccc(F)c(Cl)c1)N1CCC2(CC1)Oc1ccccc1C(=O)N2Cc1ccccc1F	none
O=C(c1ccccc1F)N1CCC(CCOc2ccccc2)C1 (stereo not given)	none
CC(C)Oc1cccc2c1c(NC(=O)C1CCCO1)nn2Cc1ccccc1 (stereo not given)	none
CCN(CC)CCCNC(=O)c1ccc2c(Cl)c3c(nc2c1)CCCC3	Pf Dd2 inh 11.2µM
CCN(CC)C(=O)c1c(NC(=O)c2cccc(C)c2)sc2c1CCC(C)C2 (stereo not given)	none
CCc1nncn1C1CCN(C(=O)c2cc(F)ccc2F)CC1	none
CN1CC(=O)N(C2CCNC2)Cc2c(NCCCN3CCCCC3)ncnc21 (stereo not given)	none
COc1ccc(C(=O)N(C)Cc2ccc(-c3ccccc3)cc2)cc1	none
CC(C)N1C(=O)C2(CCCCC2)C1C(=O)N1CCCCC1 (stereo not given)	none
CCN1CCN(C(c2ccc(OC)cc2)c2c(O)cc(C)n(CCOC)c2=O)CC1 (stereo not given)	none
COC[C@H]1CCCN1[C@@H]1[C@H](O)[C@H](CO)O[C@@H]1CN(Cc1ccc(F)cc1)Cc1ccc(F)cc1	Pf Dd2 inh 4.47µM
O=C(c1ccc2c(c1)OCO2)N1CCC(Cc2nc(-c3ccccc3)no2)CC1	none
Cc1nn2c(NCCc3ncc[nH]3)cc(-c3ccccc3)nc2c1C	none
COCC(=O)N[C@H]1CO[C@H]2[C@@H]1OC[C@@H]2Nc1nccc(-c2cccc(C#N)c2)n1	Pf Dd2 inh 11.2µM
Fc1ccc(-c2ccc3ncc(Nc4ccc5c(c4)OCO5)n3n2)cc1	none
COCCOC1CCOC2(CCN(C(=O)COc3ccccc3)CC2)C1 (stereo not given)	Pf Dd2 inh 11µM
O=S(=O)(NCC1(COc2cnccn2)C[C@@H](O)[C@@H](O)C1)c1ccc(F)cc1 (stereo not given in full)	none
CC1(C(=O)NC2CCCCC2)Cc2ccccc2C(=O)N1Cc1ccc(F)cc1 (stereo not given)	none
CCc1ccc2oc(-c3cccc(NC(=O)COc4ccccc4Cl)c3)nc2c1	none
COc1ccccc1C(=O)Nc1nc2n(n1)C(c1ccc(F)cc1)C=C(c1ccc(Cl)cc1)N2 (stereo not given)	Pf Dd2 inh 4.5µM
CCN(CC)c1cc(CCC(=O)N(C)CCc2ccncc2)ccn1	none
CN(C)C[C@@H]1CN(Cc2ccccc2)C[C@H]1NC(=O)NCc1ccco1	none
COCCN1C(=O)c2ccccc2C(C(=O)Nc2ccc(OC)c(OC)c2)C12CCCC2 (stereo not given)	none
CCCCOc1ccc(C(=O)NCCc2sc(-c3ccc(OC)c(OC)c3)nc2C)cc1	none
O=C(NCCc1ccccc1)C1c2ccccc2C(=O)N(Cc2ccccc2)C12CCCC2 (stereo not given)	none
O=C1CC(c2ccccc2)N(C(=O)c2cccs2)CCCCCN1 (stereo not given)	none
CCN1c2cc(C(=O)Nc3ccc4c(c3)OCCO4)ccc2C(=O)N2CCCCC21 (stereo not given)	none
CCS(=O)(=O)N(C1CC1)C1CCOC2(CCN(C(=O)CCCc3ccccc3)CC2)C1 (stereo not given)	none
CCN(CC)C(=O)CC[C@@H]1CNC(=O)[C@@H]2C[C@H](NC(=O)c3ccc(N(C)C)cc3)CN12	none
Cc1cc2cc(-c3c(C)noc3C)nc(NCC3CC3)c2o1	none
CN1C(=O)CCC2(CNC(=O)Nc3ccccc3)CCC=C12 (stereo not given)	none
O=C(c1ccccn1)N1CC[C@H]2COC(=O)N2c2cc(F)ccc2C1	none
CCCC(=O)N1Cc2ccccc2CC2(CCN(C)C2)C1 (stereo not given)	Pf Dd2 inh 11µM
Cc1ccc(NC(=O)N2CCC3(CC2)SCC(=O)N3Cc2ccccc2)cc1	none
CC(=O)N1CCc2c(sc3c2c(=O)n(-c2ccccc2)c(=O)n3Cc2cccc(C(F)(F)F)c2)C1	Pf Dd2 inh 10µM
CCOC(=O)C1(Cc2ccccc2C)CCCN(C(=O)c2cc[n+]([O-])cc2)C1 (stereo not given)	none
CCS(=O)(=O)N1C[C@@H](C(=O)N2CCCCCC2)[C@H](c2ccncc2)C1	none
CCn1cc(C(=O)NCc2ccccc2Cl)c(=O)c2cc(S(=O)(=O)N3CCOCC3)ccc21	none
COc1ccc(Cn2c(C3CCN(C(=O)c4ccccc4OC)CC3)n[nH]c2=O)cc1	none
O=C(Cc1ccccc1)N1CCC2(CC1)CC(N(Cc1ccccc1)C1CC1)CCO2 (stereo not given)	none
NCCCC(=O)N1CCC2(CC1)CN(C(=O)Cc1ccccc1)CCO2	none
Cc1noc(C)c1CN1CCN(C(=O)C2CCCN2)CC1 (stereo not given)	none
COc1ccc(Cl)cc1NC(=O)CCC1CCCN(Cc2ccc(C)s2)C1 (stereo not given)	Pf Dd2 inh 13µM
COc1ccc(Nc2cnc3ccc(-c4cccc(CO)c4)nn23)cc1	none
O=C(NC1CCN(c2cnn(Cc3ccccc3)c(=O)c2)CC1)c1ccsc1	Pf Dd2 inh 10µM
Cc1noc(C)c1C(=O)N1CCCN(S(=O)(=O)c2ccccc2)CCC(=O)NCC1	none
COc1cccc(-c2noc(CC3CCN(C(=O)c4cc(OC)c(OC)c(OC)c4)CC3)n2)c1	none
COc1ccc(CC(=O)N2CCc3cc(OC)c(OC)cc3C2COc2ccc(OC)cc2)cc1 (stereo not given)	Pf Dd2 inh 7.94µM
c1cnc2nc(C3CCNC3)[nH]c2c1 (stereo not given)	none
CCn1ccnc1CN1CCc2[nH]cnc2C1c1ccc(OC)c(F)c1F (stereo not given)	none
Cc1noc(C)c1-c1cc2cc(C(C)C)oc2c(NC(C)C)n1	none
CC(=O)N1CC2(CCCN(Cc3ccc(Cl)cc3)C2)Cc2ccccc21 (stereo not given)	none
O=C(Cn1c(=O)n(-c2ccccc2)c(=O)c2c3c(sc21)CCCC3)Nc1ccc(F)cc1	none
CCn1cc(CN2CCCC(c3nc4c(C)cccc4[nH]3)C2)cc1C#N (stereo not given)	Pf Dd2 inh 12.6µM
O=C(c1ccccn1)N1CCn2c(nnc2-c2cccnc2)C1	none
CCCCN(C)CCCNC(=O)c1cc(-c2ccc(Br)s2)nc2ccccc12	Pf Dd2 inh 11µM
COc1cccc(CCC(=O)N2CC(c3nnc(-c4ccncc4)o3)C3(CCOCC3)C2)c1 (stereo not given)	none
CC(C)NC(=O)N[C@H]1CCN2C(=O)c3cc(Br)ccc3NC(=O)[C@@H]2C1	none
Cn1c(C(=O)NCCN2CCOCC2)nc2nc(-c3ccccc3)c(Cl)cc21	none
COc1cc(OC)cc(C(=O)NCC2CCCN(C/C=C/c3ccccc3OC)C2)c1 (stereo not given)	Pf Dd2 inh 8.9µM
COc1ccc(C(=O)N[C@H]2C[C@@H](c3nc(-c4ccccc4)no3)N(C)C2)cc1	none
CCn1cc(C(=O)NCc2ccccc2OC)c(=O)c2cc(S(=O)(=O)N3CCCCC3)ccc21	Pf Dd2 inh 10µM
Cc1nc2c(c(NC3CC3)n1)CCN(C(=O)c1ccc(=O)[nH]n1)CC2	none
C[S+](=O)([O-])c1ccc(-c2nccc3c(=O)cc(-c4ccncc4)oc23)cc1	none
COc1ccc(CCNC(=O)c2c(C)noc2-c2ccc(OC(F)(F)F)cc2)cc1OC	none
O=C(Cn1nc2n(c1=O)CCCC2)N1CCN(c2ccccc2F)CC1	none
CC1=C[C@@H](CNS(=O)(=O)c2ccccc2)[C@H](C(C)C)C[C@H]1Cc1nnc(-c2ccncc2)o1	none
O=C(N[C@@H]1CCC[C@@H]1C(=O)N1CCN(c2ncccn2)CC1)c1ccncc1	none
CS(=O)(=O)c1ccc(OC[C@H]2C[C@@H](NCc3ccc(F)cc3)[C@H](O)[C@@H]2O)cc1	none
COCc1noc([C@@H]2CN(S(=O)(=O)Cc3ccccc3F)C[C@H]2C(N)=O)n1	none
COc1ccc(-c2nc3c(c(-c4ccccc4)n2)CN(C(=O)c2ccccc2Cl)CC3)cc1	Pf Dd2 inh 10µM
